Source: PubChem (The Scripps Research Institute Molecular Screening Center)
Many of the other results were omitted from the sample, so hits are more common in it than they were.
TbREL1 primary – TbREL1 RNA ligase inhibitors, primary screen, biochemical, FRET fluorescence; AID 1117264, 2014; RNA-editing ligase 1, mitochondrial (Trypanosoma brucei brucei), P86926; TbREL1 RNA ligation; 0.49% of 89,000 active; inhibition, % at 9.66 µM;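 active = inhibition above the mean inhibition across all screened compounds plus 3 SD, cut at about 11% in these data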;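 note: 0% = plate median of test wells and 100% = NSC42067 control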
Target sequence (P86926 whole entry, looked up): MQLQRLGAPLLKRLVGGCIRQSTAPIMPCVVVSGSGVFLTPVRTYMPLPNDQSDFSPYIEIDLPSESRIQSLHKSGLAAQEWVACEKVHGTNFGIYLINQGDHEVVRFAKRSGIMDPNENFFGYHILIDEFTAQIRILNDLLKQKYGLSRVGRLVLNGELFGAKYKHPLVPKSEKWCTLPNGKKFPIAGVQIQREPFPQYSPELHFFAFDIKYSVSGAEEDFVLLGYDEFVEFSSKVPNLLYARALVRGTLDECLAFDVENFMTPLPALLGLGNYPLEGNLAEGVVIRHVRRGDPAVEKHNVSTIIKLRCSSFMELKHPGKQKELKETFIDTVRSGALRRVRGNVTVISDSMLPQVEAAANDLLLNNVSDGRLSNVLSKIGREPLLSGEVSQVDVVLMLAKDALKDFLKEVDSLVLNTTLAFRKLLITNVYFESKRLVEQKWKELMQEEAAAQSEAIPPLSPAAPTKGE
TbREL1 confirm – TbREL1 RNA ligase inhibitors, confirmation, biochemical, FRET fluorescence, triplicate; shares compounds with TbREL1 primary; TbREL1 RNA ligation; inhibition, % at 9.66 µM; 37% of 390 active;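 active = mean inhibition across replicates above a set limit taken from the earlier primary screen, cut at about 11% in these data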;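 note: 0% = REL1 with substrate and DMSO and 100% = REL1 plus control inhibitor NSC42067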
* marks the source's active call; other numbers are inactive results.

SMILES	TbREL1 primary	others
CCC(=O)c1ccccc1OCCCN1CCC(Cc2ccccc2)CC1	11.3*	TbREL1 confirm=11.4*
O=C1c2cccn2CC2Cc3ccccc3N12 (stereo not given)	2.3
CCOC(=O)Cn1c(=NC(=O)c2cccs2)sc2cc(C(=O)OC)ccc21	10.2
O=Cc1ccc(-c2ccc(C(=O)O)cc2)o1	8.2
O=C(NCc1ccccc1)O[C@@H]1CC[C@@]23CCCN2C(=O)CCC[C@H]3C1	-4.5
O=C(O)CCc1ccc(-c2ccc(F)cc2)n1CCC(=O)O	34.5*	TbREL1 confirm=1.3
CC1=CC(=O)C(C2CCCCC2)=C/C1=N\OS(=O)(=O)c1ccccc1	-2.9
COC(=O)C1=C(C)N(Cc2ccc(F)cc2)C(=S)NC1c1cccc(OC)c1 (stereo not given)	-6.3
C(/C=C\c1ccco1)=NN1CCN(Cc2cccc3ccccc23)CC1	-3.8
COC(=O)[C@]12C[C@H](CC(=O)NCCC(C)C)C(=O)N(CCc3ccc(OC)c(OC)c3)C1=C[C@H](COCc1ccccc1)O[C@@H]2C	-1.7
Cn1cccc1C(=O)N1CCN(S(=O)(=O)c2ccccc2F)CC1	-2.9
COCCNc1nc(NCc2cccs2)nc2ccsc12	0.7
O=C(NCCc1ccccc1)O[C@H]1CC[C@@]23CCCN2C(=O)CCC[C@H]3C1	-4.5
COC(=O)C1=C(C)N(Cc2ccccc2C(F)(F)F)C(=NCc2ccccc2)NC1c1cccc(F)c1 (stereo not given)	14.7*	TbREL1 confirm=20.0*
COc1ccccc1C(=O)N1CCN(C(=O)[C@@H](Cc2ccccc2)NC(=O)[C@H]2O[C@@H](n3ccc(N)nc3=O)[C@H](O)[C@@H]2O)CC1	-2.0
Cc1cc(C)c[n+](CC(=O)c2ccccc2)c1	0.6
CC(=O)NCCNC(=O)C1(C)Cc2c(-c3cccc(C(N)=O)c3)ccnc2O1 (stereo not given)	13.7*	TbREL1 confirm=5.3
O=C(NCC(c1ccccc1)c1ccccc1)[C@H](Cc1ccccc1)NC1(C(=O)NC2CCCCC2)CCCCCC1	11.6*	TbREL1 confirm=0.3
O=C(NCc1ccccc1CN1CCCC1)C1CCN(C(=O)c2ccc(Cl)cc2)CC1	1.6
CC(=O)N1CCc2cc(S(=O)(=O)NCCC(=O)NCc3ccccc3)ccc21	-2.2
Cc1ccc(S(=O)(=O)N2C(N)=C(C(=O)NCc3ccc(Br)cc3)C(c3ccc(Cl)cc3)C2C(=O)c2ccccc2)cc1 (stereo not given)	-2.3
O=C(OCc1cn(Cc2cccc(Cl)c2)nn1)N1CCOCC1	0.0
Oc1ccc(-c2ccccc2F)c2cccnc12	-3.8
CC1=C(C(=O)N(C(C)C)C(C)C)CC(CC(=O)NCCCN(C)C)C(=O)N1Cc1ccc(C(C)(C)C)cc1 (stereo not given)	17.3*	TbREL1 confirm=11.0
O=C(c1ccc(-c2ccccc2)cc1)N1CCC(C(=O)N2CCCC2)CC1	2.8
SMILES	TbREL1 primary	others
CCCC1CCC2(CC1)CCC2OC(=S)Nc1cccc(C(F)(F)F)c1 (stereo not given)	10.5
O=C(N1CCC(C(O)(c2ccccc2)c2ccccc2)CC1)n1ncc(C(O)(c2ccccc2)c2ccccc2)n1	-3.3
COC(=O)[C@]12C[C@H](CC(=O)NCc3ccc(OC)c(OC)c3)C(=O)N(Cc3cccc4ccccc34)C1=C[C@H](C1CCCC1)O[C@@H]2C	0.1
Cc1cc(Cl)c(OCCN2C(=O)NC(C)(C)C2=O)c(Br)c1	-0.8
COC(=O)[C@@H](Cc1ccccc1)NC(=O)[C@H]1O[C@@H](n2cnc3c(=O)[nH]c(N)nc32)[C@H](O)[C@@H]1O	-4.6
c1ccc(OCCNc2nc(NCC3CC3)nc3cc(-c4ccccc4)sc23)cc1	8.8
COC(=O)[C@@]12CCCCC=C1N(CCc1ccc(Cl)cc1)C(=O)[C@H]2CC(=O)NCCc1ccccc1OC	1.5
O=C(c1ccccc1)c1c[nH]cc1-c1ccccc1	-0.6
CCOc1ccccc1OCCN1CCC(Cc2ccccc2)CC1	1.8
CCOc1ccc(-n2c(SCC(=O)NN=Cc3ccc(C(=O)O)cc3)nnc2-c2cccnc2)cc1	-0.6
CCCC1CCC2(CC1)CCC2OC(=O)Nc1ccc2c(c1)OCO2 (stereo not given)	-0.9
CCOC(=O)c1cc2c(C)n(-c3ccc(N(C)C)cc3)c(C)c2cc(C(=O)OCC)c1=O	-0.8
COc1ccc(OC)c(S(=O)(=O)N(CCc2ccc(OC)c(OC)c2)Cc2cccs2)c1	1.8
COc1ccc(C(=O)c2c(C(F)(F)F)oc3c2C(=O)c2ccccc2C3=O)cc1OC	3.7
c1ccc(-c2cccc(CNc3nc(-c4ccccn4)nnc3-c3ccccc3)c2)cc1	5.0
C=CCn1c(SCC(=O)O)nnc1-c1ccco1	1.1
COc1ccc(N2CCN(CCNS(=O)(=O)c3ccc(F)cc3)CC2)cc1	-6.9
O=C(C1CCCN1S(=O)(=O)c1ccc(Br)s1)N1CCN(c2ccccc2)CC1 (stereo not given)	-5.3
COc1ccc(CN2CCC(CNC(=O)NC3CCC(C)CC3)CC2)cc1 (stereo not given)	4.2
Cc1onc(-c2c(F)cccc2Cl)c1C(=O)Nc1cc(S(=O)(=O)N2CCCCC2)ccc1O	22.5*	TbREL1 confirm=2.3
CCCCCCCCN1C(=O)[C@@H](CC(=O)N2CCC(c3ccccc3)CC2)C[C@@]2(C(=O)OC)C1=C[C@H](COCc1ccccc1)O[C@@H]2C	-3.6
Oc1ccc(-c2cn3c(n2)SCC3)cc1	-3.5
CC(C)C[C@H](NC1(C(=O)NC2CCCCC2)CCC1)C(=O)NCC(c1ccccc1)c1ccccc1	-1.4
COc1cc2c(cc1NC(=O)CSc1nnc(-c3cccnc3)n1-c1ccc(Br)cc1)oc1ccccc12	11.5*	TbREL1 confirm=5.6
COc1ccc(-c2cc(C(=O)NN=Cc3ccccc3F)[nH]n2)cc1	9.7
SMILES	TbREL1 primary	others
O=C(NCc1ccco1)OC1CCC12CCC(c1ccccc1)CC2 (stereo not given)	3.8
O=C1/C(=C\c2ccco2)SC(=S)N1C1CCS(=O)(=O)C1 (stereo not given)	18.9*	TbREL1 confirm=0.7
CCCCNC(=O)O[C@H]1CC[C@@]23CCCN2C(=O)CCC[C@H]3C1	13.5*	TbREL1 confirm=-3.4
Nc1ccc(Br)c[n+]1Cc1cccc2cccnc12	12.4*	TbREL1 confirm=8.3
COC(=O)C1=C(C)N(Cc2ccccc2)C(=S)NC1c1ccc(-c2ccccc2)cc1 (stereo not given)	-5.9
COC(=O)C1=C(C)N(Cc2ccccc2C(F)(F)F)C(=NCC2CC2)NC1c1ccc(F)cc1 (stereo not given)	11.8*	TbREL1 confirm=11.2*
COC(=O)C1=C(C)N(Cc2ccc(Cl)cc2)C(=S)NC1c1ccc(OC)cc1 (stereo not given)	-3.1
Cc1ccccc1Cn1cc(COC(=O)NCCc2c[nH]c3ccccc23)nn1	-5.1
CC(C)(C)OC(=O)N1CCC(N[C@@H](Cc2c[nH]c3ccccc23)C(=O)NCCc2c[nH]c3ccccc23)(C(=O)NC2CCCCC2)CC1	2.7
Cc1ccc(NC(=O)OCCN2CCN(Cc3ccccc3)CCC2=O)cc1C	12.1*	TbREL1 confirm=0.3
COC(=O)[C@H](C)NC(=O)C(Cc1ccc2c(c1)OCO2)NC(C)=O (stereo not given in full)	-0.1
O=C(NCc1ccc(OC(F)(F)F)cc1)c1cccc2c1C(=O)c1ccc(N3CCCCC3)cc1S2(=O)=O	4.6
CCC(=O)Nc1ccc2c(c1)C(=O)c1ccccc1C2=O	13.9*	TbREL1 confirm=2.4
CCCOc1nccc2c1n(C)c(=O)n2C	0.1
Cc1ccc(S(=O)(=O)NCC2Cc3ccccc3N2S(=O)(=O)c2ccc(C)cc2)cc1 (stereo not given)	-2.9
O=C(O)c1ccccc1-c1ccc(/C=C/c2cc(C(F)(F)F)[nH]c(=O)n2)o1	-14.9
C/C(=N\NC(=O)CNc1cccc(C)c1)c1ccc(Br)s1	-0.9
Cc1ccc(-n2c(SCC(=O)Nc3ccc(S(=O)(=O)Nc4nccs4)cc3)nnc2-c2cccs2)cc1	-4.9
COc1cc(C=Nn2c(-c3cc(-c4ccccc4)n[nH]3)n[nH]c2=S)ccc1OC(C)=O	-1.8
COC(=O)C1=C(C)N(C)C(=NCc2ccc(OC)cc2)NC1c1ccccc1C(F)(F)F (stereo not given)	5.8
CC(C)c1ccc(NC(=O)OC2CCC23CCC(c2ccccc2)CC3)cc1 (stereo not given)	4.2
Cc1cc(NS(=O)(=O)c2ccc(NC(=S)NC(=O)c3ccccc3)cc2)no1	-1.0
